{"source": "PubChem BioAssay", "note": "Active and inactive are the calls of the source.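 Rule for the calls: active = calcium signal rise more than 3 SD above the low-dose agonist control mean, in both duplicate plates and the primary screen; inactive = the rest.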", "data": [{"assay": "nonspecific potentiation of DAMGO calcium response – cell-based, HEK293 mu-opioid receptor line, counter-screen for TRPC4 allosteric potentiator project, confirmation (AID 449724);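 note: HEK293 cells carrying mu-opioid receptor only with no TRPC4 channel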", "conditions": "HEK293 mu-opioid receptor cells, Fluo-4 calcium flux, at 10 µM, compound added before EC20 DAMGO stimulus", "values": [{"smiles": "COc1ccc(CN2CCN(Cc3ccccc3F)CC2)c(OC)c1", "outcome": "inactive"}, {"smiles": "C/C(N)=C(/C#N)C(=O)COC(=O)CC12CC3CC(CC(C3)C1)C2", "outcome": "inactive"}, {"smiles": "CCCCC[n+]1cccc2c3ccccc3ccc21", "outcome": "inactive"}, {"smiles": "COc1ccc(OC)c(Nc2cc(-c3ccccc3)nc(N)n2)c1", "outcome": "inactive"}, {"smiles": "CCC1CCCCN1Cc1nc2c(c(=O)n(C)c(=O)n2C)n1Cc1ccccc1", "note": "(stereo not given)", "outcome": "inactive"}, {"smiles": "CCOC(=O)C1CCN(C2CCN(C(=O)c3oc4c(C)c(C)ccc4c3C)CC2)CC1", "outcome": "inactive"}, {"smiles": "O=[N+]([O-])c1cccc(-c2nnc(C3CC3)o2)c1", "outcome": "inactive"}, {"smiles": "CCOc1c(Cl)cc(CNCC(O)c2ccccc2)cc1OC", "note": "(stereo not given)", "outcome": "inactive"}, {"smiles": "O=C(c1cccc(C(=O)N2CCN(c3ccccc3)CC2)c1)N1CCN(c2ccccc2)CC1", "outcome": "inactive"}, {"smiles": "Cc1ccn2c(-c3csc(NCc4ccco4)n3)c(C)nc2c1", "outcome": "inactive"}, {"smiles": "COc1ccc(Nc2nc(N)c3ccccc3n2)c(OC)c1", "outcome": "inactive"}, {"smiles": "CCc1c(C(=O)N2CCCN(C)CC2)csc1C", "outcome": "inactive"}, {"smiles": "COc1ccc(C)cc1N(C(=O)c1snc(C(N)=O)c1N)C(C(=O)NC1CCCC1)c1ccc(F)cc1", "note": "(stereo not given)", "outcome": "inactive"}, {"smiles": "CC(C)(c1ccccc1)c1ccc(OCCCNCCO)cc1", "outcome": "inactive"}, {"smiles": "Cc1ccc(-n2nc(-c3cccs3)cc2C(=O)NCC2CCCO2)c(C)c1", "note": "(stereo not given)", "outcome": "inactive"}, {"smiles": "CC(C)CCN1CCN(Cc2ccsc2)CC1CCO", "note": "(stereo not given)", "outcome": "inactive"}, {"smiles": "CN(CC1CCCN(CCc2cccc(C(F)(F)F)c2)C1)C(=O)c1cc2ccccc2o1", "note": "(stereo not given)", "outcome": "inactive"}, {"smiles": "Oc1ccc(CN2CCc3ccccc3C2)c2cccnc12", "outcome": "inactive"}, {"smiles": "COc1ccc(C2C(C(C)=O)=C(O)C(=O)N2c2ccc(Br)cc2)cc1", "note": "(stereo not given)", "outcome": "inactive"}, {"smiles": "CCOC(=O)c1c(N)sc(C(O)(C(F)(F)F)C(F)(F)F)c1-c1ccccc1", "outcome": "inactive"}, {"smiles": "CC1CCCN(CCCN2C(=O)C3C(C(=O)Nc4ccc(Cl)cc4)C4C=CC3(O4)C2C(=O)NC2CCCCC2)C1", "note": "(stereo not given)", "outcome": "inactive"}, {"smiles": "O=C(C[n+]1cccc(CNC(=O)c2ccc(OC(F)F)cc2)c1)Nc1ccc(SC(F)F)cc1", "outcome": "inactive"}, {"smiles": "Cc1ncsc1CCOC(=O)c1cccc([N+](=O)[O-])c1", "outcome": "inactive"}, {"smiles": "CC#CC[N+](C)(C)CCCCCCCCCCCC", "outcome": "inactive"}, {"smiles": "Cc1cc(OCc2cc(C(=O)NCCN3CCCCC3CO)no2)cc(C)c1Cl", "note": "(stereo not given)", "outcome": "inactive"}, {"smiles": "Cc1cc(N2CCC(C)CC2)nc2cccc(O)c12", "outcome": "inactive"}, {"smiles": "Fc1ccccc1COc1ccc(Br)cc1CNCC1CCCO1", "note": "(stereo not given)", "outcome": "inactive"}, {"smiles": "Cn1cc(CNCC2CCCO2)c(-c2ccc(Oc3ccccc3)cc2)n1", "note": "(stereo not given)", "outcome": "inactive"}, {"smiles": "COc1cccc(C2=NN(C(=O)c3ccco3)C(c3ccco3)C2)c1", "note": "(stereo not given)", "outcome": "inactive"}, {"smiles": "O=C(COC(=O)Cn1cnc2ccccc2c1=O)Nc1ccccc1Sc1ccc(Cl)cc1", "outcome": "inactive"}, {"smiles": "NC(=O)c1nsc(C(=O)N(Cc2ccccc2Cl)C(C(=O)NCC2CCCO2)c2ccc(O)cc2)c1N", "note": "(stereo not given)", "outcome": "inactive"}, {"smiles": "O=C(NC1CCCCC1)N1CCN(C(c2ccccc2)c2ccccc2)CC1", "outcome": "inactive"}, {"smiles": "Cc1ccc(NC(=S)N(CCCN(C)C)Cc2cc3cc4c(cc3[nH]c2=O)OCO4)c(C)c1", "outcome": "inactive"}, {"smiles": "CCCC[n+]1c2ccccc2cc2ccccc21", "outcome": "inactive"}, {"smiles": "CC(C)(C)CC(C)(C)NCC(O)COc1ccc2c(c1)CCC2", "note": "(stereo not given)", "outcome": "inactive"}, {"smiles": "CCOc1ccc(Cl)cc1/C=N/O", "outcome": "inactive"}, {"smiles": "O=C(C[n+]1cc(-c2ccc(Cl)c(Cl)c2)n2c1CCC2)N1c2ccccc2Sc2ccccc21", "outcome": "inactive"}, {"smiles": "CC1CCc2c(sc3ncnc(SCC(=O)Nc4ccc(C(=O)O)cc4)c23)C1", "note": "(stereo not given)", "outcome": "inactive"}, {"smiles": "NS(=O)(=O)c1ccc(Nc2nc(-c3ccc(O)cc3O)cs2)cc1", "outcome": "inactive"}, {"smiles": "CCCn1c(NC(=O)c2ccc(Cl)c(S(=O)(=O)N3CCCC3)c2)nc2ccccc21", "outcome": "inactive"}]}]}
